# Test results: PubChem BioAssay (EPA / NIEHS)
# Where “and” joins values, the source holds several entries; their conditions need not be identical. Identical values can stand only once. Records with an inconclusive call do not appear. Some structures have more than one record in an assay (separate samples or runs), and their calls can disagree. Calls of active or inactive are those of the source. The calls were made as follows, unless noted: active = hit-call score of the fitted dose curve at least 0.9, where 1 is the maximum; inconclusive = response in the unintended direction; inactive = score below 0.9.
# Key:
# [1] = TOX21_p53_BLA_p2_viability: Viability Assessment in the Tox21 HCT-116 p53 Agonism Beta-lactamase Assay, Phase 2 (AID 2283591);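 also: compound exposure lasted 16 h at 37 °C; actives lower the ATP signal meaning cytotoxicity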
# Procedure, shortened: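 HCT116 p53-bla cells, 4000/well, dosed after 5 h plating (217-fold dilution of DMSO stocks) and incubated 16 h at 37C. Viability taken as cellular ATP by CellTiter-Glo luminescence after 30 min RT; signal loss marks cytotoxicity.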
# [2] = biological target: Cellular tumor antigen p53 (Homo sapiens) (UniProt P04637); assay: TOX21_p53_BLA_p2_ratio: Tox21 HCT-116 p53 Agonism Beta-lactamase Assay, Ratio, Phase 2 (AID 2283592)
# Procedure, shortened: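 Plated HCT116 p53-bla cells (4000/well) received compound after 5 h, then 16 h at 37C/5% CO2. CCF4-AM added, 2 h RT. Ratio of 460 to 530 nm emission taken as the p53 reporter signal.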
# [3] = TOX21_p53_BLA_p3_viability: Viability Assessment in the Tox21 HCT-116 p53 Agonism Beta-lactamase Assay, Phase 3 (AID 2283593);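 also: cells exposed to compound for 16 h before reading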
# Procedure, shortened: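 HCT116 cells, 4000/well, dosed 5 h after plating by pin transfer (217-fold dilution from DMSO stock) and incubated 16 h at 37C, 5% CO2. Viability read as ATP luminescence with CellTiter-Glo after 30 min at room temperature.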
# [4] = biological target: Cellular tumor antigen p53 (Homo sapiens) (UniProt P04637); assay: TOX21_p53_BLA_p3_ratio: Tox21 HCT-116 p53 Agonism Beta-lactamase Assay, Ratio, Phase 3 (AID 2283596)
# Procedure, shortened: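 Cells were seeded at 4000/well, rested 5 h at 37C, then dosed with DMSO compound solutions (217-fold dilution) for 16 h. CCF4-AM substrate was loaded for 2 h at room temperature, and the 460/530 nm emission ratio was fitted for gain of signal versus DMSO.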
# [5] = TOX21_p53_BLA_p4_viability: Viability Assessment in the Tox21 HCT-116 p53 Agonism Beta-lactamase Assay, Phase 4 (AID 2283597);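 also: hits lower the luminescence signal meaning cytotoxicity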
# Procedure, shortened: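 Readout: ATP luminescence (CellTiter-Glo), measured 30 min after reagent addition at RT. The reagent followed a 2 h CCF4-AM incubation, and the cells had been exposed to compound for 16 h at 37C.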
# [6] = biological target: Cellular tumor antigen p53 (Homo sapiens) (UniProt P04637); assay: TOX21_p53_BLA_p5_ratio: Tox21 HCT-116 p53 Agonism Beta-lactamase Assay, Ratio, Phase 5 (AID 2283599)
# Procedure, shortened: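 HCT-116 p53-bla cells (4000/well) plated 5 h, dosed with compound (217-fold DMSO dilution) for 16 h at 37 C; CCF4-AM substrate 2 h at room temperature. Activity is the 460/530 nm emission ratio (405 nm excitation), fitted in gain-of-signal direction versus DMSO.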
# [7] = TOX21_p53_BLA_p5_viability: Viability Assessment in the Tox21 HCT-116 p53 Agonism Beta-lactamase Assay, Phase 5 (AID 2283600)
# Procedure, shortened: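 Workflow: seed 4000 cells per well, wait 5 h, add compounds (DMSO, 217-fold dilution), incubate 16 h, load CCF4-AM 2 h, add CellTiter-Glo, read luminescence after 30 min.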
# [8] = biological target: Cellular tumor antigen p53 (Homo sapiens) (UniProt P04637); assay: TOX21_p53_BLA_p4_ratio: Tox21 HCT-116 p53 Agonism Beta-lactamase Assay, Ratio, Phase 4 (AID 2283601)
# Procedure, shortened: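 HCT-116 p53 beta-lactamase reporter cells (4000/well) preincubated 5 h, then compound (217-fold dilution of DMSO stock) for 16 h at 37C. CCF4-AM substrate added 2 h at room temperature; 460/530 nm emission ratio fitted upward versus DMSO.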
# [9] = CCTE_Harrill_HTTr_Viability_MCF7: CCTE's 6-hour Cell Viability Assessment for the High-Throughput Transcriptomics (HTTr) Platform, in MCF-7 cells cultured in DMEM + 10% fetal bovine serum, Harrill Lab (AID 2284010; active = hit-call score of the fitted dose curve at least 0.9, where 1 is the maximum; inactive = score below 0.9)
# Procedure, shortened: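 Eight-point concentration series, six-hour exposure. Propidium iodide exclusion imaged to assess membrane integrity as a cytotoxicity readout; bidirectional fitting was done with DMSO as negative control and activity baseline.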
# [10] = CCTE_Harrill_HTTr_Apoptosis_MCF7: CCTE's 6-hour Apoptosis Assessment for the High-Throughput Transcriptomics (HTTr) Platform, in MCF-7 cells cultured in DMEM + 10% fetal bovine serum, Harrill Lab (AID 2284011; active = hit-call score of the fitted dose curve at least 0.9, where 1 is the maximum; inactive = score below 0.9)
# Procedure, shortened: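 MCF-7 (DMEM + 10% FBS), 384-well; 8-pt dilution series, 6 h chemical exposure; caspase-3/7 activation via CellEvent Caspase 3/7 Green, HCI; bidirectional fit vs DMSO.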
# Sequence of Cellular tumor antigen p53 (Homo sapiens) (P04637 whole entry, looked up): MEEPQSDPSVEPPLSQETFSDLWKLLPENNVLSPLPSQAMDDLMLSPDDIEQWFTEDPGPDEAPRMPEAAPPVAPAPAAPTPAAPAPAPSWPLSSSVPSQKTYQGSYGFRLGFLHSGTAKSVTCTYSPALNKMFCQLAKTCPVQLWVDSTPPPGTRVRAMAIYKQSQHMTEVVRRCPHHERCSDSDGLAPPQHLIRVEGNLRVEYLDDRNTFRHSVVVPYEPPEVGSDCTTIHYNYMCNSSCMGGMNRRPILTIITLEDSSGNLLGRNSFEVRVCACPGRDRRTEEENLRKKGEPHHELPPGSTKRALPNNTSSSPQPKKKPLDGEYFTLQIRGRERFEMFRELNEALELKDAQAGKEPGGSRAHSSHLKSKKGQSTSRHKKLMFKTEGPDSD
Structure (SMILES),outcome [1],outcome [2],outcome [3],outcome [4],AC50 [5],outcome [5],outcome [6],outcome [7],AC50 [8],outcome [8],AC50 [1],AC50 [3],AC50 [6],AC50 [7],outcome [9],outcome [10],AC50 [4]
COC(=O)[C@H]1[C@H]2C[C@@H]3c4[nH]c5ccccc5c4CCN3C[C@H]2C[C@@H](OC(=O)c2cc(OC)c(OC)c(OC)c2)[C@@H]1OC,inactive,inactive,inactive,inactive,6.8 µM (active),inactive,inactive,inactive,15.7 µM (active),inactive,,,,,,,
C#C[C@]1(OC(C)=O)CC[C@H]2[C@@H]3CCC4=C[C@@H](OC(C)=O)CC[C@@H]4[C@H]3CC[C@@]21C,,inactive,inactive,inactive,,inactive,inactive,inactive,,inactive,36.9 µM (active) and 34.4 µM (active),37.3 µM (active),43 µM (active),36.7 µM (active),inactive,inactive,
COC(=O)C1=C(C)NC(C)=C(C(=O)OC)C1c1ccccc1[N+](=O)[O-],inactive,inactive,inactive,inactive,,inactive,inactive,inactive,,inactive,,38.3 µM (active),,,,,
C[N+]1(CC2COC(c3ccccc3)(c3ccccc3)O2)CCCCC1 (stereo not given),inactive,inactive,inactive,inactive,,inactive,,,,,,,,,,,
O=S(=O)(O)c1ccc2nc(-c3ccccc3)[nH]c2c1,,inactive,inactive,inactive,33.8 µM (active) and 23 µM (active),,,inactive,,inactive,30.2 µM (active) and 19.9 µM (active),15.6 µM (active),,24.8 µM (active),,,
O=[N+]([O-])c1cccc(C(F)(F)F)c1,inactive,inactive,inactive,inactive,,,,,,,,,,,,,
Cc1c(C)c2c(c(C)c1OC(=O)CCC(=O)O)CC[C@@](C)(CCC[C@H](C)CCC[C@H](C)CCCC(C)C)O2,inactive,inactive,,inactive,,inactive,inactive,inactive,,inactive,,46.5 µM (active) and 41.2 µM (active),,,,,67.7 µM (active)
NNCCc1ccccc1,inactive,inactive,inactive,inactive,74.1 µM (active),inactive,inactive,inactive,,inactive,,,,,,,
CC1(C)[C@@H](O)CC[C@]2(C)[C@H]3C(=O)C=C4[C@@H]5C[C@@](C)(C(=O)O)CC[C@]5(C)CC[C@@]4(C)[C@]3(C)CC[C@@H]12,inactive,inactive,inactive,inactive,,inactive,inactive,inactive,,inactive,,61.4 µM (active) and 22.5 µM (active),43.1 µM (active),30.6 µM (active) and 33.5 µM (active),,,46.4 µM (active)
